According to PubChem BioAssay AID2242 (National Center for Advancing Translational Sciences (NCATS), 2010):
Hit rate of the full screen: of about 200,000 compounds, about 720 (0.36%) were called active. About 8% were inconclusive and are not listed. Calls come from the whole dose curve; as a rule, active = well fitted activation curve with a large enough effect; inconclusive = small, poorly fitted or top-dose-only effect, or effect the other way, or another doubt; inactive = flat fitted curve, though single readings scatter. Some of the results follow.

biological target: Lysosomal alpha-glucosidase (Homo sapiens) (UniProt P10253); test: qHTS Assay for Activators of Human alpha-Glucosidase as a Potential Chaperone Treatment of Pompe Disease; details: purified enzyme, 4-MU-alpha-glucoside fluorescence, 20 min; series mostly up to 76.9 µM; note: nearly all actives have a fitted effect of over 80% in size
In short: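 Compounds titrated up to 77 uM against 4 nM enzyme and 400 uM methylumbelliferyl substrate at room temperature, 20 min, pH 5.0. Basic stop, then 4-methylumbelliferone fluorescence (365/440 nm) normalized to no-enzyme and enzyme controls; Hill-equation AC50.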
Potency is the fitted concentration of half-maximal effect.

Potency, active:
Cc1c(O)ccc2c(CN3CCN(CCO)CC3)cc(=O)oc12 35.5 µM
Nc1ccc(-c2nc3ccc(C(=O)O)cc3s2)cc1 35.5 µM
Cc1cccc(-c2cc3nc(-c4ccccc4)cc(N4CCC5(CC4)OCCO5)n3n2)c1 35.5 µM
CCOc1ccccc1C1C(C(=O)OC)=CN(C)C=C1C(=O)OC 35.5 µM
CC(C)CCn1c(N)c(S(=O)(=O)c2cccs2)c2nc3ccccc3nc21 35.5 µM
CC(=O)Oc1ccc2c(C)cc(=O)[nH]c2c1 20 µM
COc1cccc(C2C(C#N)=C(C)NC3=C2C(=O)CC(C)(C)C3)c1 (configuration not stated) 39.8 µM
CC1CN(c2oc(-c3cccs3)nc2C#N)CC(C)O1 (configuration not stated) 35.5 µM
O=C(Nc1ccc(-c2nc3ccccc3[nH]2)cc1)c1cccc(N2C(=O)CCC2=O)c1 35.5 µM
CCOC(=O)c1c(N)n(C2CC(C)(C)NC(C)(C)C2)c2nc3ccccc3nc12 31.6 µM
CN(C)CCCNS(=O)(=O)c1ccc(N2CCC(c3ccc(Cl)cc3)=N2)cc1 35.5 µM
COc1ccc2cc3cc(C(=O)NCC4CCCO4)oc3nc2c1 (configuration not stated) 35.5 µM
COc1cc2c(cc1OC)C(C)N(C(=O)c1cc3c(s1)-c1ccccc1OC3)CC2 (configuration not stated) 39.8 µM
Clc1ccc(/C=C/c2nc3ccccc3[nH]2)c(Cl)c1 35.5 µM
Cc1nc2ccc(S(=O)(=O)Nc3ccc(-c4nc5cccnc5s4)cc3)cc2s1 35.5 µM
CCN(CC)CCNC(=O)c1ccc2c(=O)n(CCc3ccccc3)c(=O)[nH]c2c1 35.5 µM
COc1ccc2nc(N3CCOCC3)cc(C)c2c1 39.8 µM
CC(C)N(C(=O)COC(=O)c1cc(Cl)cc(Cl)c1N)C(C)C 35.5 µM
COCCCn1c(CCC(=O)O)ccc1-c1ccc(F)cc1 22.4 µM
OCCN(CCO)c1ccc2ccccc2c1 35.5 µM
CN(C)c1oc(-c2cccs2)nc1C#N 39.8 µM
c1ccn2c(c1)nc1c2nc2ccccn21 31.6 µM
COc1ccccc1C1CC(c2ccco2)=NN1c1ccccc1 (configuration not stated) 31.6 µM
N=c1oc2ccc3ccccc3c2cc1-c1nnc2n1CCCCC2 35.5 µM
CN1CCCc2cc(C#N)c(=O)[nH]c21 39.8 µM
CSc1nc2n(n1)C(c1ccccn1)C1=C(CC(C)(C)CC1=O)N2 (configuration not stated) 35.5 µM
COCCNC(=O)c1c(N)n(-c2ccccc2)c2nc3ccccc3nc12 39.8 µM
CCCCn1nc(C(=O)Oc2ccc3c(C)cc(=O)oc3c2)c2ccccc2c1=O 35.5 µM
Cc1c(O)c(CN2CCCCC2)cc2c3c(c(=O)oc12)CCC3 35.5 µM
CCCc1cc(=O)oc2c(CN3CCCC3)c(O)c(Cl)cc12 35.5 µM
COc1cccc2c(=O)c3c(cnn3C)n(C)c12 31.6 µM
CCOC(=O)c1sc(-c2ccc(OC)cc2)cc1NC(C)=O 28.2 µM
CCCCNC(=O)CCC(=O)Nc1ccc2nc(N3CCCCC3)cc(C)c2c1 25.1 µM
C=CCNc1oc(/C=C/c2ccccc2)nc1C#N 35.5 µM
CCC(=O)Nc1c(OC(=O)CC)ccc2c(C)cc(=O)oc12 35.5 µM
Nc1c(S(=O)(=O)c2cccs2)c2nc3ccccc3nc2n1CCc1ccccc1 31.6 µM
C=CCn1cc(-c2ccccc2)cc(C#N)c1=O 35.5 µM
CCC(C)NC(=O)c1cc2cc3ccc(OC)cc3nc2s1 (configuration not stated) 35.5 µM
COc1ccccc1N=c1oc2cc(O)ccc2cc1C(N)=O 28.2 µM
CCCc1cc(=O)oc2c(CN3CCN(C)CC3)c(O)c(Cl)cc12 35.5 µM
CCCCc1cc(=O)oc2c(CN3CCCC3)c(O)ccc12 31.6 µM
Cc1cc2c(C)cc(=O)oc2c2c1NCCC2 35.5 µM
COC(=O)C1=C(C)NC2=C(C(=O)CCC2)C1c1cccc(C)n1 (configuration not stated) 28.2 µM
N#Cc1c(N)n(CCNC(=O)c2ccccc2)c2nc3ccccc3nc12 7.94 µM
Nc1cccc2nc3ccccc3cc12 28.2 µM
CCN1C=C(C(=O)OC)C(c2cccc(OC)c2OC)C(C(=O)OC)=C1 35.5 µM
CN1C(=O)c2ccccc2N(C)C1c1ccccc1Cl (configuration not stated) 39.8 µM
COc1ccc(OC)c(C=Nc2ccccc2-c2nc3ccccc3[nH]2)c1 28.2 µM
CCc1c(C)c2cc(Cl)c(O)c(CN3CCCCC3)c2oc1=O 31.6 µM
Cc1cc(=O)oc2cc(OC(=O)c3cncc(Br)c3)ccc12 17.8 µM
O=C(Cc1cc(=O)oc2cc(O)ccc12)NCC1CCC(C(=O)O)CC1 (configuration not stated) 35.5 µM
O=C(O)CCn1cc(C2CC(c3ccccc3)=NN2c2ccccc2)c(-c2ccccc2)n1 (configuration not stated) 31.6 µM
CN(C)c1oc(/C=C/c2ccccc2)nc1C#N 31.6 µM
Nc1c(C(=O)NCCN2CCOCC2)c2nc3ccccc3nc2n1CCc1ccccc1F 39.8 µM
CCCCc1cc(=O)oc2c(CN(C)C)c(O)ccc12 35.5 µM
CC1=C(C(=O)Nc2ccccn2)C(c2cn(C)nc2C)C2=C(CCCC2=O)N1 (configuration not stated) 28.2 µM
CCCN(CCC)CCCNC(=O)c1cc2cc3ccc(OC)cc3nc2o1 28.2 µM
Clc1ccc(-c2nc3ncccn3c2Cl)cc1 22.4 µM
COC(=O)Cc1cc(=O)oc2cc(O)ccc12 35.5 µM
CN(C)S(=O)(=O)c1cccc(-c2cn3cccnc3n2)c1 39.8 µM
CCC(N=c1cc(-c2ccc(OC)cc2)oc2ccc(C)cc12)C(=O)O (configuration not stated) 31.6 µM
COC(=O)C1=CNC=C(C(=O)OC)C1c1ccc(Cl)cc1 35.5 µM
COC(=O)c1ccc2c(=O)n(CCCCCC(=O)NCc3ccccn3)c(=O)[nH]c2c1 31.6 µM
CCC(NC(=O)OC(C)(C)C)C(=O)Oc1ccc2c3c(c(=O)oc2c1)CCC3 (configuration not stated) 35.5 µM
O=c1c2ccccc2[nH]c2ccccc12 39.8 µM
CCOc1ccccc1N=c1oc2cc(O)ccc2cc1C(=O)NCC1CCCO1 (configuration not stated) 31.6 µM
CCNc1nc(C)c2cc(Br)c(=O)n(CC)c2n1 35.5 µM
CCCCn1c2nc3ccccc3nc2c2c(=O)n(-c3ccccc3)cnc21 35.5 µM
Cc1cccn2c(=O)c3cc(C#N)c(=O)n(Cc4cccnc4)c3nc12 3.98 µM
Cc1cc(C)[n+](-c2ccc(F)cc2)c2[nH]c(=O)[nH]c(=O)c12 35.5 µM
O=C(Oc1cc2oc(=O)c3c(c2cc1Cl)CCCC3)c1cccs1 31.6 µM
COC(=O)c1ccc2nc(Nc3nc4c(F)cc(F)cc4s3)sc2c1 6.31 µM
Nc1ccc(-c2nc3ccc(-c4nc5ccccc5o4)cc3[nH]2)cc1 28.2 µM
CCN1CCCC1CNC(=O)c1ccc2c(=O)n(CCOC)c(=O)[nH]c2c1 (configuration not stated) 31.6 µM
O=c1oc2ccccc2cc1-c1nc2ccccc2o1 31.6 µM
C=CCn1c(N)c(C(=O)OC(C)CC)c2nc3ccccc3nc21 (configuration not stated) 31.6 µM
Cc1ccc(-c2nn(-c3ccccc3)cc2/C=C/C(=O)Nc2nccs2)cc1 35.5 µM
CCOC(=O)c1cc2c(=O)n3ccccc3nc2n(CCOC)c1=NC(=O)C(C)(C)C 35.5 µM
Nc1c(C(O)(C(F)(F)F)C(F)(F)F)ccc2ccccc12 35.5 µM
COCCn1c(N)c(S(=O)(=O)c2cccs2)c2nc3ccccc3nc21 35.5 µM
CCC(=O)Oc1ccc2c(C)c(Cl)c(=O)oc2c1 35.5 µM
COC(=O)C1=CN(C2CC2)C=C(C(=O)OC)C1c1ccc(C(=O)OC)cc1 35.5 µM
CC(C)OC(=O)c1c(N)n(CCCN2CCOCC2)c2nc3ccccc3nc12 39.8 µM
COc1ccccc1[C@@H]1C(c2cccc(Cl)c2)=NN(c2ccc(Br)cc2)[C@H]1C(=O)N1CCOC1=O 31.6 µM
Cc1ccc2c(c1)Cc1nc3ccccc3nc1-2 35.5 µM
CCc1cc(=O)n2c([nH]c3ccccc32)c1C#N 28.2 µM
CCc1cc(=O)oc2cc(OC(C)=O)cc(OC(C)=O)c12 35.5 µM
Cc1c(O)ccc2c3c(c(=O)oc12)CCC(C)C3 (configuration not stated) 35.5 µM
CC1(C)Cc2nc(N3CCCC3)c(C#N)cc2CO1 35.5 µM
COCC(C)OC(=O)c1c(N)n(CC(C)C)c2nc3ccccc3nc12 (configuration not stated) 35.5 µM
CC(C)OCCCn1c(-c2ccco2)nc2nc3ccccc3nc21 35.5 µM
CN(C(=O)NC(=O)C1=C(N2CCOCC2)/C(=C/c2ccccc2)CC1)S(C)(=O)=O 39.8 µM
COC(=O)Cc1c(C)c2cc(Cl)c(OC(=O)c3ccco3)cc2oc1=O 28.2 µM
CCOC(=O)c1cc2c(=O)n3ccccc3nc2n(Cc2ccco2)c1=NC(=O)c1ccccc1OC 31.6 µM
Cc1ccc(N2N=C(c3ccc(F)cc3)CC2c2ccco2)cc1 (configuration not stated) 28.2 µM
CCc1c(C)c2ccc(O)c(CN(C)C)c2oc1=O 35.5 µM
CCOC(=O)c1cnc2cc3c(cn2c1=O)CCCC3 28.2 µM
